From PubChem BioAssay (Tox21)
Results filed as inconclusive are left out. Activity calls are given as the source filed them. Unless noted, calls come from the whole dose curve; as a rule, active = well fitted curve in the direction sought with a large enough effect in the repeat runs; inconclusive = weak or mixed curves; inactive = no such curve, though single readings can be large; an effect the other way counts as inactive or inconclusive.

Tests used:
[1] = A CellTox Green Cytotoxicity Assay to monitor cytotoxicity in HEK293 cells - 32 hour (AID 1224881); note: nearly all actives have a fitted effect of over 40% in size
How it was run: (§1)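 Cells (HEK293, 600/well) and dye reagent are dispensed together. After 5 h at 37 C, 23 nL compound is pinned in. Plates stay at 37 C for 40 h with fluorescence read at 0h, 8h, 16h, 24h, 32h and 40h.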

[2] = A CellTox Green Cytotoxicity Assay to monitor cytotoxicity in HepG2 cells - 0 hour (AID 1224882); note: nearly all actives have a fitted effect of over 35% in size
How it was run: (§2)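 Cells and non-lytic dye reagent are dispensed together (600 HepG2 cells/well) and incubated 5 h before DMSO compound transfer. Kinetic fluorescence is then recorded in the same wells during 40 h at 37 C.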

[3] = A CellTox Green Cytotoxicity Assay to monitor cytotoxicity in HepG2 cells - 32 hour (AID 1224883); note: nearly all actives have a fitted effect of over 50% in size
How it was run: as §2

[4] = A CellTox Green Cytotoxicity Assay to monitor cytotoxicity in HEK293 cells - 8 hour (AID 1224884); note: nearly all actives have a fitted effect of over 35% in size
How it was run: as §1

[5] = qHTS RealTime-Glo MT Cell Viability Assay in HepG2 cells - 16 hour (AID 1224885); note: nearly all actives have a fitted effect of over 50% in size
How it was run: (§3)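 Viability was tracked continuously by NanoLuc luminescence from prosubstrate reduced by living HepG2 cells, at successive time points over 40 h of compound exposure. Cells with reagent were preincubated 5 h at 37 °C before compound addition.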

[6] = qHTS RealTime-Glo MT Cell Viability Assay in HEK293 cells - 24 hour (AID 1224886); note: top concentration of the series differs between compounds; nearly all actives have a fitted effect of over 50% in size
How it was run: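 Viability tracked continuously by luminescence as live cells reduce a prosubstrate for NanoLuc; HEK293 cells preincubated 5 h, compound-treated at 37 C, and read at 0, 8, 16, 24, 32 and 40 h.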

[7] = qHTS RealTime-Glo MT Cell Viability Assay in HEK293 cells - 8 hour (AID 1224887); note: top concentration of the series differs between compounds; nearly all actives have a fitted effect of over 50% in size
How it was run: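 Real-time viability in HEK293: signal arises when living cells convert a prosubstrate for NanoLuc in the medium, so luminescence tracks viable cell number. Compound (23 nL, DMSO) added 5 h post-seeding; kinetic reads at 0–40 h, 37 C.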

[8] = A CellTox Green Cytotoxicity Assay to monitor cytotoxicity in HEK293 cells - 16 hour (AID 1224888); note: nearly all actives have a fitted effect of over 35% in size
How it was run: as §1

[9] = qHTS RealTime-Glo MT Cell Viability Assay in HepG2 cells - 0 hour (AID 1224889); note: nearly all actives have a fitted effect of over 50% in size
How it was run: as §3

[10] = A CellTox Green Cytotoxicity Assay to monitor cytotoxicity in HepG2 cells - 8 hour (AID 1224890); note: nearly all actives have a fitted effect of over 45% in size
How it was run: as §2

[11] = qHTS assay to identify small molecule antagonists of the estrogen receptor alpha (ER-alpha) signaling pathway using the BG1 cell line in the presence of 0.1 nM 17-beta-estradiol - cell viability counter screen (AID 1259241); note: nearly all actives have a fitted effect of over 40% in size
How it was run: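 Cells were plated and left 24 hr, compounds in DMSO were pinned in, 17beta-estradiol was added to 0.1 nM final, and after 22 hr CellTiter-Fluor reagent was added for 30 min before fluorescence was read.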

[12] = qHTS assay to identify small molecule antagonists of the androgen receptor (AR) signaling pathway using the MDA cell line in the presence of 0.5 nM R1881 - cell viability counter screen (AID 1259242); note: nearly all actives have a fitted effect of over 45% in size
How it was run: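 Steps: plate MDA-kb2 cells, rest 5 hr at 37C without CO2; pin in compounds in DMSO; add R1881 to 0.5 nM final; incubate 16 hr; add CellTiter-Fluor, 30 min; read fluorescence.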

[13] = biological target: Estrogen receptor (Homo sapiens) (UniProt P03372); assay: qHTS assay to identify small molecule antagonists of the estrogen receptor alpha (ER-alpha) signaling pathway using the BG1 cell line in the presence of 0.1 nM 17-beta-estradiol (AID 1259244); note: nearly all actives have a fitted effect of over 50% in size
How it was run: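 Antagonist mode: compounds in DMSO are pinned onto VM7Luc4E2 reporter cells, 0.1 nM final 17beta-estradiol is added, and after 22 h at 37C luciferase luminescence is measured with ONE-Glo.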

[14] = qHTS assay to identify small molecule HDAC inhibitors (AID 1259364);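 note: wild-type HCT-116 cells with endogenous class I/II HDAC activity; top concentration of the series differs between compounds; nearly all actives have a fitted effect of over 45% in size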
How it was run: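 Cells (HCT-116, wild type) are seeded at 1,500 per well, incubated overnight, treated with compound in DMSO for 2 hr, then developed with HDAC-Glo I/II reagent for 30 min at room temperature.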

[15] = qHTS assay to identify small molecule HDAC inhibitors - cell viability counter screen (AID 1259365)
How it was run: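 Counter screen in wild-type HCT-116 cells: compounds dissolved in DMSO are pin-transferred onto overnight-plated cells and left 2hr at 37C. ATP-based CellTiter-Glo luminescence then measures viable cells.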

[16] = qHTS assay to identify small molecule agonists of the sonic hedgehog signaling (Shh) pathway - cell viability counter screen (AID 1259366); note: nearly all actives have a fitted effect of over 50% in size
How it was run: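 Cells are plated at 2,000 per well and left 4hr at 37C, 5% CO2 before compound addition. After 23hr of treatment, CellTiter-Fluor reagent is added for 1hr at 37C and fluorescence is measured.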

[17] = qHTS assay to identify small molecule antagonists of the sonic hedgehog signaling (Shh) pathway - cell viability counter screen (AID 1259367); note: nearly all actives have a fitted effect of over 55% in size
How it was run: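 Conditioned medium drove Shh signaling in 3T3 Gli1-Luc cells exposed to compounds at 37C and 5% CO2. Viability was determined from CellTiter-Fluor fluorescence, with reagent incubated 1 hr after 23 hr of treatment.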

[18] = qHTS assay to identify small molecule agonists of the sonic hedgehog signaling (Shh) pathway (AID 1259368; calls by dose curve;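 note: NIH/3T3-derived 3T3Gli1-Luc cells carrying a stable Gli1-driven firefly luciferase reporter; series mostly up to about 92 µM; nearly all actives have a fitted effect of over 15% in size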)
How it was run: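 Cells of a mouse NIH/3T3 clone stably expressing luciferase under the Gli1 transcriptional response element are exposed to test chemicals for 24 hr at 37 C. Pathway activation is detected as a rise in luminescence.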

[19] = qHTS assay to identify small molecule phospholipidosis (PLD) inducers (AID 1259344; active = well fitted curve in the direction sought with a large enough effect; an effect the other way counts as inactive or inconclusive)
How it was run: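 After 4 h attachment on collagen I, HepG2 cells were dosed with compound alongside LipidTOX Red, kept 24 h at 37 C, fixed, and imaged for lamellar phospholipid pits.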
% is set by controls: 0 for no effect and ±100 for the full control effect.

Chain of Estrogen receptor (Homo sapiens) (P03372 whole entry, looked up): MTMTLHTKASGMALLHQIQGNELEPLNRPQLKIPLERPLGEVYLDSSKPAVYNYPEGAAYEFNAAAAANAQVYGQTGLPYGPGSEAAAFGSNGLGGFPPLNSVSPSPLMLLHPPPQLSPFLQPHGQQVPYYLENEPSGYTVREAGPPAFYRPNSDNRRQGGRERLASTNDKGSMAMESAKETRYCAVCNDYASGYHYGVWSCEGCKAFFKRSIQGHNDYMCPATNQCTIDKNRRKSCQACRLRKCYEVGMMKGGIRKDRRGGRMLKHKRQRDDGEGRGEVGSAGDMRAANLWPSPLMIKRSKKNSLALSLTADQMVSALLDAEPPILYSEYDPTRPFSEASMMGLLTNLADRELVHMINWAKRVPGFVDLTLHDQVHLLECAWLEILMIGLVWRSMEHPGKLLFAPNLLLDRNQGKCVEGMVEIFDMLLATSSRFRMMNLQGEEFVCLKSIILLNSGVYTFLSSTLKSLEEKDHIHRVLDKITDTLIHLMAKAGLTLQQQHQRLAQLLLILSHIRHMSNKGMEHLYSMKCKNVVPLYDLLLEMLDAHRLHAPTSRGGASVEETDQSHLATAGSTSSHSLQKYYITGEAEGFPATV

CCOP(=O)(Sc1ccccc1)Sc1ccccc1
inactive: Potency [1] | Potency [2] | Potency [3] | Potency [4] | Potency [5] | Potency [6] | Potency [7] | Potency [8] | Potency [9] | Potency [10] | Potency [11] | Potency [12] | Potency [13] | Potency [14] | Potency [15] | Potency [16] | Potency [17] | Potency [18]

CC(Cc1ccccc1)N(C)Cc1ccco1 (stereo not drawn)
inactive: Potency [1] | Potency [2] | Potency [3] | Potency [4] | Potency [5] | Potency [6] | Potency [7] | Potency [8] | Potency [9] | Potency [10] | Potency [11] | Potency [12] | Potency [13] | Potency [14] | Potency [15] | Potency [16] | Potency [17] | Potency [18]

O=Cc1ccccc1
inactive: Potency [1] | Potency [2] | Potency [3] | Potency [4] | Potency [5] | Potency [6] | Potency [7] | Potency [8] | Potency [9] | Potency [10] | Potency [11] | Potency [12] | outcome [19] | Potency [14] | Potency [15] | Potency [16] | Potency [17] | Potency [18]

O=P(Cl)(Cl)Cl
inactive: Potency [1] | Potency [2] | Potency [3] | Potency [4] | Potency [5] | Potency [6] | Potency [7] | Potency [8] | Potency [9] | Potency [10] | Potency [11] | Potency [12] | Potency [13] | Potency [14] | Potency [15] | Potency [16] | Potency [17] | Potency [18]

O=C(N[C@H]1N=C(c2ccccc2F)c2cccc3c2N(CC3)C1=O)c1cc2ccccc2[nH]1
inactive: Potency [1] | Potency [2] | Potency [3] | Potency [4] | Potency [5] | Potency [6] | Potency [7] | Potency [8] | Potency [9] | Potency [10] | Potency [11] | Potency [12] | outcome [19] | Potency [15] | Potency [16] | Potency [17] | Potency [18]

COP(=S)(OC)Oc1ccc([N+](=O)[O-])c(C)c1
inactive: Potency [1] | Potency [2] | Potency [3] | Potency [4] | Potency [5] | Potency [6] | Potency [7] | Potency [8] | Potency [9] | Potency [10] | Potency [11] | Potency [12] | Potency [13] | Potency [14] | Potency [15] | Potency [16] | Potency [18]

CCCCCON=O
inactive: Potency [1] | Potency [2] | Potency [3] | Potency [4] | Potency [5] | Potency [6] | Potency [7] | Potency [8] | Potency [9] | Potency [10] | Potency [11] | Potency [12] | Potency [14] | Potency [15] | Potency [16] | Potency [17] | Potency [18]

Cc1cnc2c(C(=O)O)c(Cl)ccc2c1
inactive: Potency [1] | Potency [2] | Potency [3] | Potency [4] | Potency [5] | Potency [6] | Potency [7] | Potency [8] | Potency [9] | Potency [10] | Potency [11] | Potency [12] | Potency [13] | Potency [14] | Potency [15] | Potency [16] | Potency [17] | Potency [18]

CCN(CC)C(=O)N[C@@H]1C=C2c3cccc4[nH]cc(c34)C[C@@H]2N(C)C1
inactive: Potency [1] | Potency [2] | Potency [3] | Potency [4] | Potency [5] | Potency [6] | Potency [7] | Potency [8] | Potency [9] | Potency [10] | Potency [11] | Potency [12] | Potency [13] | outcome [19] | Potency [14] | Potency [15] | Potency [16] | Potency [18]

CN=C=O
inactive: Potency [1] | Potency [2] | Potency [3] | Potency [4] | Potency [5] | Potency [6] | Potency [7] | Potency [8] | Potency [9] | Potency [10] | Potency [11] | Potency [12] | Potency [14] | Potency [15] | Potency [16] | Potency [17] | Potency [18]

CCCCN(CCCC)C(=S)[S-].CCCCN(CCCC)C(=S)[S-].[Ni+2]
inactive: Potency [1] | Potency [2] | Potency [3] | Potency [4] | Potency [5] | Potency [6] | Potency [7] | Potency [8] | Potency [9] | Potency [10] | Potency [11] | Potency [12] | Potency [14] | Potency [15] | Potency [16] | Potency [17] | Potency [18]

CNC(=O)CSP(=O)(OC)OC
inactive: Potency [1] | Potency [2] | Potency [3] | Potency [4] | Potency [5] | Potency [6] | Potency [7] | Potency [8] | Potency [9] | Potency [10] | Potency [11] | Potency [12] | Potency [13] | Potency [14] | Potency [15] | Potency [16] | Potency [17] | Potency [18]

Clc1c(Cl)c(Cl)c(Cl)c(Cl)c1Cl
inactive: cytotoxicity increase [1] -13.5% [at 6.97 µM] | cytotoxicity [2] 1.34% [at 6.97 µM] | cytotoxicity increase [3] -1.01% [at 6.97 µM] | cytotoxicity increase [4] -13.2% [at 6.97 µM] | activity change, negative = cytotoxic [5] -0.903% [at 6.97 µM] | activity change, negative = cytotoxicity [6] 2.9% [at 6.97 µM] | activity change, negative = cytotoxicity [7] 4.5% [at 6.97 µM] | activity change [8] -13.4% [at 6.97 µM, active compounds read high] | activity change, negative = cytotoxicity [9] 6.05% [at 6.97 µM] | cytotoxicity increase [10] 1.99% [at 6.97 µM] | activity change, negative = cytotoxicity [11] 2.59% [at 8.39 µM] | viability change, negative = cytotoxic [12] 0.413% [at 8.39 µM] | activity change, negative = inhibition [14] 1.74% [at 8.39 µM] | activity change, negative = cytotoxicity [15] 0.165% [at 8.39 µM] | viability change, negative = cytotoxic [16] 1.7% [at 8.39 µM] | viability change, negative = cytotoxic [17] 2.78% [at 8.39 µM] | activity change [18] -0.252% [at 8.39 µM, active compounds read high]
